Hits are enriched below; roughly 2.8% of the tested compounds scored in any of these assays.
Pol kappa inh-1 – inhibitors of human DNA polymerase kappa | purified Pol kappa, fluorescent DNA synthesis assay, 10 min | 400,000 tested, 0.53% active | Potency, µM (top dose mostly 107 µM), most hits filed as inhibitors
Target sequence (Q9UBT6 whole entry, looked up): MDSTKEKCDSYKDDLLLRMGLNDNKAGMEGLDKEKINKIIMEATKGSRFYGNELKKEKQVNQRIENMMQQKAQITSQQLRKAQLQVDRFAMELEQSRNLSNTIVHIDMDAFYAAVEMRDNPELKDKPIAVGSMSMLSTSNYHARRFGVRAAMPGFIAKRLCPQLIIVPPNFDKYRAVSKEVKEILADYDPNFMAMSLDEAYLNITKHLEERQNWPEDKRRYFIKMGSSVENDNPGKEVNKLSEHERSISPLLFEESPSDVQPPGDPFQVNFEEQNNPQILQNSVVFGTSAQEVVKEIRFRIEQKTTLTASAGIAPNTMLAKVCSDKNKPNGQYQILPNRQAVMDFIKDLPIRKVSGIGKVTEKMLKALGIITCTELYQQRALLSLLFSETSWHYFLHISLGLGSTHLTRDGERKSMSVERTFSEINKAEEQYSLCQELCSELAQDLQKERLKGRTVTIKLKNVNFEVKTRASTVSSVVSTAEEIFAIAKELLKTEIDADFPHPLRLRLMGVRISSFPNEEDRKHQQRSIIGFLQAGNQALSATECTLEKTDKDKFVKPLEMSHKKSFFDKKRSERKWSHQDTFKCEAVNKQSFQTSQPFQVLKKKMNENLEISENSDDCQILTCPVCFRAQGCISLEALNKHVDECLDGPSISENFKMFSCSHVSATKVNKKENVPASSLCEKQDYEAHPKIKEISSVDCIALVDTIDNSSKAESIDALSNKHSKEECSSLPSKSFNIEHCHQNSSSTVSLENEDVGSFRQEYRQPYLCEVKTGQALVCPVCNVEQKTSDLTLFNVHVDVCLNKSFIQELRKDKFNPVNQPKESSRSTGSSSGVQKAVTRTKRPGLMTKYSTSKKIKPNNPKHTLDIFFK
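Kinetic fluorescence screen: compound preincubated 15 min RT with 10 nM enzyme; 50 nM substrate (final) initiates; reads at 0/10 min.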
Pol eta inh-1 – blocks human DNA polymerase eta activity. AID 588591. recombinant Pol eta, fluorescent DNA replication assay. 390,000 tested, 1.2% active. Potency, µM (doses to about 114 µM), usual class: inhibitors. Q9Y253
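Pol eta (10 nM) was preincubated with compounds for 15 min at room temperature, after which fluorescent replication substrate (50 nM final) was added to start the reaction. Fluorescence was read kinetically at 0 and 10 min.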
POLB inh – blocks human DNA polymerase beta activity; P06746; Pol beta primer extension/strand displacement, fluorescence kinetic; Potency, µM (top dose mostly 114 µM), most hits filed as inhibitors; 340,000 tested, 1.3% active
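Reaction started by 50 nM substrate onto compound-treated Pol beta (10 nM, 15 min preincubation, room temperature); plates read at 0 min and 10 min. Normalized concentration-effect data fitted by four-parameter Hill equation.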
PI5P4Ka inh – PI5P4K alpha (human) kinase inhibition. PI5P4Kalpha enzyme, ADP-Glo luminescence, 60 min; active compounds read low. max response, %. 330,000 tested, 1.2% active. AID 652105; active means max response of -50% or lower; inconclusive means between -30% and -50%; inactive means -30% or higher; further: value at the top dose of about 77 µM
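ADP-Glo luminescence end-point read after a 60 min room-temperature kinase reaction of PI5P4Kalpha plus substrate, initiated with ATP at 5 microM final. Buffer: 0.038 M HEPES pH 7.4, EGTA, 0.1% CHAPS, 5% DMSO.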
POLI inh – inhibitors of human DNA polymerase iota. Q9UNA4. Pol iota fluorescent replication assay, 10 min. Potency, µM (series often up to 115 µM), usual class: inhibitors. 390,000 tested, 1% active. AID 588590
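Pol iota at 10 nM preincubated 15 min with compounds at room temperature; reaction started with fluorescent substrate, 50 nM final. Fluorescence read kinetically at 0 and 10 min; buffer-only wells as negative control.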
PI4K2A inh – blocks human PI4K2A kinase activity; 420,000 tested, 0.13% active; activity change, negative = inhibition, % at 76.9 µM; purified PI4K2A, ADP-Glo luminescence, 1 h; active compounds read low; Q9BTU6; AID 1346378; in the data active means activity change below about -50%; inconclusive means mostly about -30% to -49%
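PI4K2A activity was measured by ADP-Glo luminescence: enzyme (4 ug/mL stock) and phosphatidylinositol (1.2 mM stock) in Tris pH 7.5/MgCl2/EGTA/Triton X-100 buffer were reacted with ATP (300 microM stock) for one hour at ambient temperature.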
BAZ2B inh – inhibits human BAZ2B bromodomain, hit validation. shares compounds with Pol kappa inh-1. AlphaScreen BAZ2B / biotin-H3K14Ac peptide displacement. Potency, µM, usual class: inhibitors. 25 tested, 100% active; calls by dose curve
AlphaScreen ctr – interferes with AlphaScreen signal in BAZ2B counterscreen; shares compounds with Pol kappa inh-1; AlphaScreen biotin-His6 peptide bead counterscreen, signal decrease; Potency, µM (top dose mostly 57.1 µM), usual class: inhibitors; 25 tested, under 10 active; AID 588859;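 active means clear concentration-dependent signal drop in the bead assay lacking the target, so a primary-screen artifact; inconclusive means weak, partial or single-dose response; inactive means no response, so a real primary hit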
TbPGK inh – TbPGK inhibition, hit validation; shares compounds with Pol kappa inh-1; TbPGK coupled GAPDH assay, Kinase-Glo luminescence; Potency, µM (top dose mostly 57.5 µM), actives largely listed as inhibitors; 500 tested, 79% active; AID 686980; further: nearly all actives have a fitted effect of over 65% in size
Pol iota confirm – Inhibitors of human DNA polymerase iota, confirmation; shares compounds with Pol kappa inh-1; Pol iota primer extension, TAMRA/BHQ fluorescence; Potency, µM, hits mostly inhibitors; 1,500 tested, 77% active; AID 720496
Pol kappa inh-2 – Pol kappa (human) inhibition, cherry-pick confirmation. shares compounds with Pol eta inh-1. purified Pol-kappa, fluorescent strand-displacement substrate. Potency, µM, most hits filed as inhibitors. 920 tested, 76% active. AID 720501
Pol eta inh-2 – confirmation of human DNA polymerase eta inhibitors; shares compounds with Pol eta inh-1; Pol eta primer extension, TAMRA/BHQ fluorescence, 10 min; Potency, µM, actives largely listed as inhibitors; 2,600 tested, 64% active
Of the large screens only hits and unclear results are named; the others gave an inactive call (follow-up assays come after a bar, where shown). Unless noted, the call rests on the fitted dose curve; in most records, active means well fitted curve in the direction sought with a large enough effect; inconclusive means small, poorly fitted or top-dose-only effect, or another doubt; inactive means no such curve, though single readings can be large; an effect the other way counts as inactive or inconclusive.

CCc1ccc(N2C(=O)CC(=O)NC2=O)cc1	none
COc1ccc(N2C(=O)/C(=C/c3ccc(C)o3)C(=O)NC2=S)c(OC)c1	Pol kappa inh-1 50µM, Pol eta inh-1 10µM, POLB inh 40µM, PI5P4Ka inh inconclusive, POLI inh 11µM | Pol iota confirm 47 | Pol kappa inh-2 3.4 | Pol eta inh-2 17
CC(C)c1ccc2oc(-c3ccc(NC(=O)c4cc5ccccc5o4)cc3)nc2c1	none (no result: PI5P4Ka inh)
CC(C)c1ccc(N2C(=O)NC(=O)/C(=C/C=C/c3ccco3)C2=O)cc1	Pol kappa inh-1 40µM, Pol eta inh-1 11µM, POLB inh 32µM, PI5P4Ka inh -66, POLI inh 13µM | Pol iota confirm 75 | Pol eta inh-2 30
CCc1ccccc1N1C(=O)/C(=C/c2ccc(N3CCN(C)CC3)o2)C(=O)NC1=S	Pol kappa inh-1 25µM, Pol eta inh-1 8.9µM, PI5P4Ka inh inconclusive, POLI inh 11µM | Pol iota confirm 60 | Pol eta inh-2 9.5
CCc1ccc(N2C(=O)NC(=O)/C(=C\C=C\c3ccco3)C2=O)cc1	Pol kappa inh-1 35µM, Pol eta inh-1 20µM, POLB inh inconclusive, PI5P4Ka inh inconclusive, POLI inh 7.1µM, PI4K2A inh inconclusive | Pol iota confirm 38 | Pol kappa inh-2 15 | Pol eta inh-2 30
C/C1=C/C(=O)O[C@@H]2C[C@@H](CC[C@H](C)/C=C\CC1)O[C@@](O)(C1CSC(=O)N1)C2 (stereo partly specified)	none (no result: Pol eta inh-1, POLB inh, PI5P4Ka inh, POLI inh, PI4K2A inh)
O=C1NC(=O)N(c2ccc3c(c2)OCO3)C(=O)/C1=C\c1ccc(N2CCCCC2)o1	none
C=C(C)C(=O)Nc1cccc(C2=NOC3(C2)C[C@@H](C(N)=O)N(C(=O)/C(C)=C/C)C3)c1 (stereo partly specified)	Pol kappa inh-1 20µM, Pol eta inh-1 2.5µM, POLB inh 1.4µM, PI5P4Ka inh inconclusive, POLI inh 35µM | BAZ2B inh 4 | AlphaScreen ctr inactive | TbPGK inh inconclusive | Pol iota confirm 30 | Pol kappa inh-2 8.4 | Pol eta inh-2 6.7
CCN(N=O)[C@@H](Cc1ccccc1)CN(N=O)[C@@H](Cc1ccccc1)CN(C)N=O	POLB inh inconclusive, POLI inh inconclusive
O=C(Nc1ccc2oc(-c3cccnc3)nc2c1)c1ccc(-c2cccc(Cl)c2)o1	Pol eta inh-1 71µM, POLB inh inconclusive (no result: PI5P4Ka inh) | Pol iota confirm 42 | Pol eta inh-2 76
O[C@@H]1[C@@H]2O[P@@](O)(=S)OC[C@H]2O[C@H]1n1cnc2cc(Cl)c(Cl)cc21	none (no result: Pol eta inh-1, POLB inh, PI5P4Ka inh, POLI inh, PI4K2A inh)
CCC(C)n1c(=O)[nH]c(C)c(Br)c1=O (stereo unspecified)	none (no result: Pol eta inh-1, POLB inh, PI5P4Ka inh, POLI inh, PI4K2A inh)
Cc1cccc(N2C(=O)/C(=C/c3ccc(N4CCN(C)CC4)o3)C(=O)NC2=S)c1C	Pol kappa inh-1 inconclusive, Pol eta inh-1 20µM, POLI inh inconclusive | Pol iota confirm 60 | Pol kappa inh-2 8.4 | Pol eta inh-2 30
